Results: PubChem BioAssay (NCI)
About 83,000 compounds went through this panel and 20% of them were active in at least one assay; those are over-represented in the sample as a whole.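 Interpretation: 100, growth as untreated; towards 0, rising growth inhibition; 0, no net growth; 0 to -100, cell death. Compounds scoring below 10 were considered active.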 Values without a mark were called inactive. Calls of active or inactive are those of the source.

System: MDA-MB-468 breast
Assay: NCI-60 one-dose screen, 48 h (100 = growth as untreated, 0 = no growth, -100 = all killed)
Details: 10 µM unless noted

Structure (SMILES) | growth
O=C(/C=C/c1ccccn1)c1ccc(OCc2nnc(-c3ccc(Cl)cc3)o2)cc1 | -37.7% (active)
NS(=O)(=O)c1ccc(C(=O)NN2C(=O)c3c(Br)c(Br)c(Br)c(Br)c3C2=O)cc1 | 111%
COc1cccc(C(=O)NNC(=O)c2cccc3ccccc23)c1 | 111%
C[C@]12CC[C@@H]3c4ccc(O)c([N+](=O)[O-])c4CC[C@H]3[C@@H]1CC[C@@H]2NS(=O)(=O)c1ccc(C(F)(F)F)cc1 | 25.2%
O=C1Nc2ccccc2/C1=N/N=C/c1c[nH]c2ccccc12 | 84.8%
NC(N)=NS(=O)(=O)c1ccc(Nc2ccc3nnc(-c4ccncc4)n3n2)cc1 | 96.6%
COC(=O)Nc1nc2ccc(C3(c4ccc(F)cc4)OCCO3)cc2[nH]1 | 23.3%
O=C1/C(=C\c2ccc(F)cc2)CN(C(=O)c2ccc([N+](=O)[O-])cc2)C/C1=C\c1ccc(F)cc1 | 0.822% (active)
Cc1ccc(-c2cc3nc(C(Cl)Cl)nc(-c4ccccc4C)n3n2)cc1 | 49.8%
C#CCn1cccc1CNc1ccc(OC)cc1 | -76.9% (active)
Cc1ccnc(Nc2ccc([N+](=O)[O-])c(NCCN3CCOCC3)n2)c1 | 26.3%
O=C(Nc1cccc(-n2ccc3c(NC(=O)c4ccccc4)nccc32)c1)c1cccc(C(F)(F)F)c1 | -2% (active)
NNc1nc(-c2cccnc2)nc2c1sc(=S)n2-c1ccccc1 | 115%
CNC(=O)c1cc(Oc2ccc3nc(NC(=O)NC(C)C)sc3c2)ccn1 | 34.3%
CN1CCN(c2ccc(-c3ccc4ncc(C#N)c(Nc5ccc(F)c(Cl)c5)c4c3)cn2)CC1 | 10.6%
COc1cc(C2CC(c3ccc4c(c3)OCO4)=NN2c2ccccc2)cc(OC)c1OC (stereo not given) | 75.7%
C=C1CC2(OC1=O)C(=O)N(CCCCCCCN1C(=O)C3(CC(=C)C(=O)O3)c3ccccc31)c1ccccc12 (stereo not given) | -17% (active)
COc1cc(-c2nn(-c3ccc(NC(=O)c4ccc(Cl)c(Cl)c4)cc3)cc2-c2ccncc2)ccc1Cl | 78.3%
O=C(O)c1cccnc1Br | 102%
O=C1CSC(=S)N1Cc1cccnc1 | 47.6%

Structure (SMILES) | growth
CSc1nc2c(c(=O)n1C)CN(Cc1ccccc1)C(=O)CN2 | 71.3%
FC(F)(F)c1nn[nH]n1 | 99%
O=C(N/N=C\c1cc(Br)ccc1O)c1ccncc1 | 24%
COc1ccc(Nc2nccc(N3CCN(c4c5ccc(Cl)cc5nc5ccc(OC)cc45)CC3)n2)cc1 | 31.5%
Cc1ccc(C2CC(c3cccs3)=NN2c2ccc(S(N)(=O)=O)cc2)s1 (stereo not given) | 16.3%
O=c1oc2c(C(F)(F)F)cccc2cc1-c1csc(Nc2ccc(OCCF)cc2)n1 | 5.55% (active)
O=C1c2c(c3c4ccccc4[nH]c3c3ccc4ccccc4c23)C(=O)N1CCN1CCCCC1 | -0.798% (active)
COCCNc1ccc2c3c(cccc13)C(=O)N(CCN(C)C)C2=O | 45.2%
CN(C)CC1CCC(CN(C)C)C1=O (stereo not given) | 108%
CCCCn1c(=O)c(/C=C/C(=O)/C=C/c2ccc(O)c(OC)c2)cc2ccc(Cl)cc21 | 15%
CN1CCN(Cc2ccc(NC(=O)c3[nH]ncc3Nc3ncnc4c3CCC4)cc2)CC1 | 9.05% (active)
CCOC(=O)CC1CSC(N/N=C/c2ccc(F)c(Br)c2)=N1 (stereo not given) | 116%
Cc1ccc(-n2nc3n(/c2=N\C(=O)NS(=O)(=O)c2ccc(C)cc2)CCN3C2=NCCN2)cc1 | 114%
COC(=O)c1ccc(-n2cc(CCCOS(=O)(=O)c3ccc(F)cc3)nn2)cc1 | 108%
COc1ccc(Nc2nnc(-c3ccc(OC)c(OC)c3)o2)cc1 | 90.8%
NC(=O)c1c(NC(=O)COC(=O)Cc2ccccc2F)sc2c1CCC2 | 112%
CCCCC(CCc1ccc([N+](=O)[O-])cc1)(C(C)=O)C(=O)OCC (stereo not given) | 83.8%
C1=C2CCCC3=Cc4ccccc4OC23Oc2ccccc21 | 25.5%
CC(=O)NC1(C(=O)O)CCCC1 | 116%
Cc1ccc(/C=N/Nc2nc(Nc3ccccc3)nc(Nc3ccc(S(N)(=O)=O)cc3)n2)cc1 | 65%
